Test [1] is described as follows: CCTE_Shafer_MEA_dev_firing_rate_mean: CCTE's Neural Network Formation Assay for Mean Firing Rate, Shafer Lab (AID 2284031). Put shortly: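 Primary rat cortical neurons on 48-well MEA plates, exposed from plating day 0 with dosing renewed on DIV 5 and 9. Mean well firing rate over active electrodes, recorded days 5, 7, 9, 12, summarised as trapezoidal AUC.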
Test [2] in a line: CCTE_Shafer_MEA_dev_per_burst_spike_percent: CCTE's Neural Network Formation Assay for Percent of Spikes in a Burst, Shafer Lab (AID 2284032). Put shortly: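 Rat primary cortical neurons on 16-electrode MEA wells, dosed from plating day 0 for 12 days with renewal on DIV 5 and 9; spikes-in-bursts percentage averaged over bursting electrodes, collapsed as AUC across days 5, 7, 9, 12; loss direction versus DMSO.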

The nature of test [3]: CCTE_Shafer_MEA_dev_bursting_electrodes_number: CCTE's Neural Network Formation Assay for Number of Bursting Electrodes, Shafer Lab (AID 2284043; active = hit-call score of the fitted dose curve at least 0.9, where 1 is the maximum). The procedure, abridged: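 Read-out is the per-well number of electrodes bursting at least once every 2 minutes, recorded on days 5, 7, 9 and 12 and collapsed by trapezoidal area under the curve. Cultures were primary rat cortical neurons on MEA plates, treated continuously from plating.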

Test [4] is described as follows: CCTE_Shafer_MEA_dev_per_burst_interspike_interval: CCTE's Neural Network Formation Assay for Burst Interspike Interval, Shafer Lab (AID 2284044).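 Also: mean spike spacing inside bursts as AUC over recordings on days 5 7 9 12.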 The procedure, abridged: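 Spontaneous activity of maturing rat cortical networks is recorded on DIV 5, 7, 9 and 12 under chronic compound exposure beginning at plating. Endpoint: burst interspike interval well-mean, collapsed into trapezoidal AUC and fitted in the negative direction relative to DMSO.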

The nature of test [5]: CCTE_Shafer_MEA_dev_burst_duration_mean: CCTE's Neural Network Formation Assay for Mean Burst Duration, Shafer Lab (AID 2284045). The procedure, abridged:
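Read-out: average first-to-last-spike interval within single-electrode bursts, averaged over bursting electrodes per well, then summarised as area under the curve across days 5, 7, 9 and 12. Developing rat cortical networks were exposed from day 0.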

The nature of test [6]: CCTE_Shafer_MEA_dev_interburst_interval_mean: CCTE's Neural Network Formation Assay for Mean Interburst Interval, Shafer Lab (AID 2284046).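 Also: curve fitted for decrease in interburst interval relative to DMSO.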 Put shortly: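 Primary rat cortical neurons on PEI-coated 48-well MEA plates (laminin added with cells at plating) (16 electrodes/well), exposed from plating day 0 with renewal at DIV 5 and 9. Mean inter-burst interval averaged over bursting electrodes, AUC across days 5, 7, 9, 12; DMSO baseline.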

Test [7] is described as follows: CCTE_Shafer_MEA_dev_network_spike_number: CCTE's Neural Network Formation Assay for Number of Network Spikes, Shafer Lab (AID 2284048).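 Also: synchronized bursts across electrodes counted on days 5 7 9 12 and integrated as AUC.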 The procedure, abridged: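 Developing networks of primary rat cortical neurons are treated over 12 days starting at plating, with media and compound fully replaced on DIV 5 and 9. Network spike counts from four recording days are integrated as trapezoidal AUC.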

The nature of test [8]: CCTE_Shafer_MEA_dev_network_spike_peak: CCTE's Neural Network Formation Assay for Mean Number of Electrodes in Network Spike, Shafer Lab (AID 2284049). Put shortly:
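Rat cortical primary culture, 1.5 x 10^5 cells/well, 48-well MEA (16 electrodes/well). Dosing day 0 through DIV 12, full media/compound exchange DIV 5, 9. AxIS adaptive spike detection; AUC over days 5/7/9/12; loss-of-signal vs DMSO.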

The nature of test [9]: CCTE_Shafer_MEA_dev_spike_duration_mean: CCTE's Neural Network Formation Assay for Mean Spike Duration, Shafer Lab (AID 2284051). The procedure, abridged: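 Spontaneous activity was recorded on days 5, 7, 9 and 12 from rat cortical cultures grown on microelectrode arrays and dosed continuously from day 0, with media and compound renewed after the DIV 5 and 9 recordings. Network-spike duration was collapsed by area under the curve.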

The nature of test [10]: CCTE_Shafer_MEA_dev_per_network_spike_spike_number_mean: CCTE's Neural Network Formation Assay for Mean Number of Spikes in a Network Spike, Shafer Lab (AID 2284053). Put shortly: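 Mean spike count within each network spike, taken in a 0.05 s window at its peak, was recorded on days 5, 7, 9 and 12 and integrated as trapezoidal area under the curve. Rat cortical cultures on MEA plates received continuous compound from day 0, refreshed at medium changes on DIV 5 and 9.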

Test [11] can be described thus: CCTE_Shafer_MEA_dev_per_network_spike_spike_percent: CCTE's Neural Network Formation Assay for Percent of Spikes in a Network Spike, Shafer Lab (AID 2284054). The procedure, abridged: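 Rat primary cortical cultures, 1.5 x 10^5 cells/well on MEA. Continuous compound exposure d0–12, medium/compound renewed DIV 5, 9. Network-spike spike % (0.05 s peak window), AUC over 4 recordings, DMSO baseline.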

Test [12] is described as follows: CCTE_Shafer_MEA_dev_AB: CCTE's Alamar Blue Assay for Cytotoxicity in the Neural Network Formation Assay, Shafer Lab (AID 2284083; active = hit-call score of the fitted dose curve at least 0.9, where 1 is the maximum;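 also: resazurin reduction fluorescence as viability of cultured neurons; twelve days of exposure from plating with re-dosing on DIV 5 and 9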). Put shortly: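 Resazurin fluorescence, relative to DMSO, gauges viability after twelve days of exposure that began at plating of rat cortical neurons (1.5 x 10^5 cells/well, 48-well MEA); treatment renewed with full medium exchange on DIV 5 and 9.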

Test [13] in a line: CCTE_Shafer_MEA_dev_mutual_information_norm: CCTE's Neural Network Formation Assay for Mutual Information Normalization, Shafer Lab (AID 2284091). The procedure, abridged: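 Developing rat cortical networks on 16-electrode MEA wells are treated throughout formation (DIV 0–12). Shared electrode information is recorded four times, converted to area-under-curve, and fitted for decreases against DMSO vehicle.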

The nature of test [14]: CCTE_Shafer_MEA_dev_correlation_coefficient_mean: CCTE's Neural Network Formation Assay for Mean Correlation Coefficient, Shafer Lab (AID 2284093). The procedure, abridged:
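Primary rat cortical neurons on PEI-coated 48-well MEA plates (16 electrodes/well) were exposed from plating day 0 through DIV12, with compound renewed at DIV5 and 9. Pairwise spike correlations were averaged per well; trapezoidal AUC across DIV5, 7, 9, 12.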

A short description of test [15]: UKN2_HCS_IMR90_neural_migration: University of Konstanz (UKN) Leist Lab Neural Crest Cell Migration Assay in human induced IMR90 Pluripotent Stem Cells (UKN2) (AID 2284204). The note with it: actives raise or lower the signal. Put shortly:
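Migration of human IMR90-derived neural crest cells into a stopper-defined gap is imaged after 24 h chemical treatment. Activity is fitted bidirectionally relative to DMSO.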

The nature of test [16]: IUF_NPC1b_proliferation_BrdU_72hr: Leibniz Research Institute for Environmental Medicine (IUF) 72-hour Neural Progenitor Cell Bromodeoxyuridine (BrdU) Proliferation Assay (NPC1b) (AID 2284207). The procedure, abridged: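 Proliferation of primary human neural progenitor cells: 72 h compound treatment at 37C, 5% CO2, pH 7.2-7.6, in EGF/FGF-containing medium. Readout is BrdU uptake (last 16 h) by chemiluminescent ELISA, normalised to DMSO.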

Test [17] in a line: IUF_NPC1a_proliferation_area_72hr: Leibniz Research Institute for Environmental Medicine (IUF) 72-hour Neural Progenitor Cell Proliferation Area Assay (NPC1a) (AID 2284208). The procedure, abridged: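 Measured in 3D suspension: each well held one primary hNPC sphere grown with EGF and FGF at pH 7.2-7.6. Compound stayed on for 72 h, then area was imaged; spheres lacking growth factors defined reduced proliferation.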

The nature of test [18]: IUF_NPC1_viability_72hr: Viability Assessment at 72 hours in the Leibniz Research Institute for Environmental Medicine (IUF) Neural Progenitor Cell Proliferation Assay (NPC1) (AID 2284209). Put shortly: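 Single spheres (0.25-0.35 mm) of human fetal cortex-derived neural progenitor cells were grown in proliferation medium with EGF and FGF at 37C and 5% CO2. They were exposed for 72 h without renewal, and viability was read by alamar blue resorufin fluorescence.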

The nature of test [19]: CCTE_Mundy_HCI_Cortical_Synap_Neur_Matur_NeuriteSpotCountPerNeuriteLength: CCTE's Synaptogenesis and Neurite Maturation Assay in rat cortical cells for Neurite Spot Count per Neurite Length, Mundy Lab (AID 2284210). Put shortly: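 Primary rat cortical neurons, compound exposure DIV 7–12, 288.33 h endpoint. Hoechst, anti-MAP2 and anti-synaptophysin labelling; neurite-associated puncta per neurite length scored by automated imaging relative to DMSO controls.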

Test [20] is described as follows: CCTE_Mundy_HCI_Cortical_Synap_Neur_Matur_BPCount: CCTE's Synaptogenesis and Neurite Maturation Assay in rat cortical cells for Branch Point Count, Mundy Lab (AID 2284211). Put shortly: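 Rat primary cortical cultures, AraC added DIV 5; chemicals dosed DIV 7 through DIV 12. Fixed cells stained for MAP2, synaptophysin and Hoechst; neurite branch points counted by automated high-content imaging, fitted relative to DMSO.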

A short description of test [21]: CCTE_Mundy_HCI_Cortical_NOG_NeuriteCount: CCTE's Neurite Outgrowth Assay in rat cortical cells for Neurite Count, Mundy Lab (AID 2284212).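 Also: cells fixed about two days after chemical exposure began.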 Put shortly: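 Neurite number per cell from high-content imaging of betaIII-tubulin immunostaining, with Hoechst nuclear counterstain.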
Test [22] can be described thus: CCTE_Mundy_HCI_Cortical_NOG_NeuriteLength: CCTE's Neurite Outgrowth Assay in rat cortical cells for Neurite Length, Mundy Lab (AID 2284213). Put shortly: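 Neurite length was read by high-content imaging of βIII-tubulin-labelled neurites in rat primary cortical cultures. Activity was fitted relative to DMSO.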
Test [23] can be described thus: CCTE_Mundy_HCI_Cortical_Synap_Neur_Matur_NeuriteLength: CCTE's Synaptogenesis and Neurite Maturation Assay in rat cortical cells for Neurite Length, Mundy Lab (AID 2284214). The procedure, abridged: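 Rat primary cortical cultures, AraC added DIV 5, dosed DIV 7 through DIV 12 […]. Fixed, MAP2/synaptophysin immunostained with Hoechst; neurite length by high-content imaging, fitted in positive direction versus DMSO.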

Test [24] can be described thus: CCTE_Mundy_HCI_Cortical_Synap_Neur_Matur_NeuriteSpotCountPerNeuron: CCTE's Synaptogenesis and Neurite Maturation Assay in rat cortical cells for Neurite Spot Count per Neuron Count, Mundy Lab (AID 2284215). The procedure, abridged: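 Developing rat cortical neurons, with glia suppressed by AraC, are exposed to chemicals from DIV 7 to DIV 12. Automated fluorescence imaging of MAP2-labelled neurites and synaptophysin puncta yields a count per neuron, normalised against DMSO wells.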

Records with an inconclusive call do not appear. Activity calls are given as the source filed them. The calls were made as follows, unless noted: active = hit-call score of the fitted dose curve at least 0.9, where 1 is the maximum; inactive = score below 0.9.

Turning to `CC(=O)N[C@@H](CC(=O)O)C(=O)O`, the outcome in test [1], in [2], in test [3], in test [4], in [5] and in test [6] was inactive. Also, the compound was classed as inactive in test [7], in [8], in [9], in test [10], in [11] and in test [12]. The call in test [13], in test [14], in [15], in test [17], in test [18] and in test [19] was inactive. Further, the outcome in [20], in [21], in [22], in test [23] and in test [24] was inactive. In addition, the half-maximal activity concentration (AC50) in test [16] was 11.7 µM (active).

The values are drawn from PubChem BioAssay (EPA / NIEHS).
